40 compounds from PubChem BioAssay (NCATS) can be followed below.

Results filed as inconclusive are left out. Entries that show only a call come without a potency. Active and inactive are the calls of the source. Calls follow the shape of the dose curve; as a rule, active = well fitted inhibition curve with a large enough effect; inconclusive = small, poorly fitted or top-dose-only effect; inactive = flat fitted curve, though single readings scatter.
Potency is read from the fitted curve at half-maximal effect.

In the first test the test system is CRL-7250. Nature of the test: Cytotoxic Profiling of Annotated Libraries Using Quantitative High-Throughput Screening (AID 1296008). Also: nearly all actives have a fitted effect of over 60% in size. The following applies: Five cell lines viability, CellTiter-Glo ATP luminescence, 48-72 h; max response: active compounds read low. Summed up: (§1)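 Cytotoxicity was measured as CellTiter-Glo ATP luminescence, read after 10 min at room temperature. Compound treatment of the cells lasted 48 or 72 hr at 37 degrees Celsius in a qHTS format.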
(In general: Cellular ATP, detected with luciferase, serves as a proxy for viable cell number.)
On to `COc1c(C(C)C)c(O)c(O)c2c1C(OC)[C@H]1OC(=O)[C@@]23CCCC(C)(C)[C@H]13` (stereo partly drawn), for which the outcome was inactive.

As for `COC1C=C(C)C(O)(CO)C2(C)CCCC(C)(C)C12` (stereo not drawn), the compound was classed as inactive.

Turning to `CC(=O)Nc1nc(C)c(-c2nc(N3CCCC(O)C3)no2)s1` (stereo not drawn), the Potency was 8.2 µM (active).

Consider `Cc1[nH]c2ccccc2c1CCNCc1ccc(/C=C/C(=O)NO)cc1`, for which the Potency was 0.517 µM (active).

For `O=C(NO)c1ccc(CC(=O)N(CCO)c2ccccc2)cc1`, the max response is 0.727% (inactive).

For the compound `C=C1C(=O)O[C@@H]2/C=C(\CO)CC/C=C(\CO)[C@H](OC(C)=O)C(OC(=O)C(C)CC)C12` (stereo partly drawn), the max response is -5.38% (inactive).

In the case of `N#CC(CCCN1CCN(/N=C/c2cccnc2)CC1)(c1ccccc1)c1ccccc1`, the max response was -20.5% (inactive).

In the case of `Cc1nc(Nc2ccc(F)cc2)nc(N2CCc3ccccc3C2C)c1C` (stereo not drawn), the max response was -9.52% (inactive).

In the next test the test system is HaCat. The test is described as above. Particulars: Five cell lines viability, CellTiter-Glo ATP luminescence, 48-72 h; max response: active compounds read low. Summed up: as §1
As to `Cc1c(Cl)cccc1S(=O)(=O)Nc1nc(NCCc2ccccc2)nc2c1CN(Cc1ccccc1)CC2`, the compound was classed as inactive.

For `CCCn1ncc(CN2CCCC(C(=O)c3cccc(OC(C)C)c3)C2)c1C` (stereo not drawn), the max response was 4.33% (inactive).

`CCOC(=O)c1ccc(OCCC2CCN(c3ccc(C)nn3)CC2)cc1`: the outcome was inactive.

In the case of `COC(=O)CC(O)CC(O)/C=C/c1c(C)ccc2c1C(OC(C)=O)CC(C)C2` (stereo not drawn), the outcome was inactive.

With `CCN1C(C)(C)CC(Oc2ccc(C(=O)Nc3ccc(NC(=O)Nc4cc(C(C)(C)C)on4)cc3)nc2)CC1(C)C`, the outcome was inactive.

For the compound `O=C(Nc1nc2ccc([N+](=O)[O-])cc2s1)C1CCCCC1`, the call was inactive.

For `Cc1onc(-c2ccccc2)c1C(=O)N1CCN(c2ccc([N+](=O)[O-])cc2Cl)CC1`, the call was inactive.

Consider `CCC(C)C(=O)O[C@H]1[C@H](O)[C@@]2(COC(C)=O)C(CC1(C)C)C1=CCC3[C@@]4(C)CC[C@H](O[C@@H]5O[C@H](C(=O)O)[C@@H](O)[C@H](O)[C@H]5O)[C@@](C)(CO)C4CC[C@@]3(C)[C@]1(C)C[C@@H]2O` (stereo partly drawn), for which the compound was classed as inactive.

For `CN(C)C(CCOc1cccc2ccccc12)c1ccccc1` (stereo not drawn), the call was inactive.

Turning to `Nc1c(S(=O)(=O)c2ccccc2)c2nc3ccccc3nc2n1-c1ccc(F)cc1`, the max response is -0.67% (inactive).

Regarding `CC(C)(O)C1CC(=O)C2(C)C(CCC3(C)C(c4ccoc4)OC(=O)C4OC432)C12CCC(=O)OC2` (stereo not drawn), the result was inactive.

Turning to `C=CC(C)(C)c1[nH]c2ccccc2c1C[C@@H]1NC(=O)[C@H](C)NC1=O`, the max response was 1.83% (inactive).

On to `C=C1/C(=C/C=C2\CCC[C@]3(C)[C@@H]([C@H](C)/C=C/[C@@H](C)C(C)C)CC[C@@H]23)C[C@@H](O)C[C@@H]1O`, for which the outcome is “inactive; activator”.

For `O=C(NCCCN1CCOCC1)c1cnn2c(-c3ccccc3)cc(-c3ccccc3)nc12`, the max response is -15.4% (inactive).

For `CC(=O)O[C@@H]1[C@@H](O)[C@H](O[C@@H]2[C@@H](O)[C@@H](O)[C@H](O[C@H]3[C@H](O[C@H]4[C@H](O[C@H]5CC[C@@]6(C)C(CC[C@]7(C)C6CC=C6[C@@H]8CC(C)(C)CC[C@]8(C(=O)O)CC[C@]67C)[C@]5(C)CO)O[C@H](CO)[C@@H](O)[C@@H]4O)OC[C@@H](O)[C@@H]3O)O[C@H]2C)OC[C@H]1O` (stereo partly drawn), the max response was 3.54% (inactive).

As to `Cc1nnc(-c2ccc(-c3ccc(C(=O)Nc4ccc(O)c(N5CCN(C)CC5)c4)cc3)c(C)c2)o1`, the compound was classed as inactive.

On to `C/C(=C/C=C\C=C\Cc1cnco1)[C@@H](O)C(C)(C)C(N)=O`, for which the max response is -5.26% (inactive).

In the case of `C=C1CC[C@H]2C(=C)CC[C@H]3C(=C)C(=O)O[C@@H]3[C@@H]12`, the result was inactive.

Consider `COc1cc(C(=O)NC(=S)Nc2cccc(NC(=O)c3ccccc3)c2)cc(OC)c1OC`, for which the result was inactive.

As for `COc1ccc(NC(=O)c2ccc(-c3ccc(C(=N)N)cc3C)cc2)cc1N1CCN(C)CC1`, the compound was classed as inactive.

Regarding `OC1(CN2CCC(COc3noc4cccc(O[C@@H]5CCOC5)c34)CC2)CCOCC1`, the max response is -23.1% (inactive).

Take `Cc1cc(OCCCS(C)(=O)=O)cc(C)c1-c1cccc(COc2ccc3c(c2)OCC3CC(=O)O)c1` (stereo not drawn): the max response was 0.974% (inactive).

For the compound `COc1ccc(S(=O)(=O)Nc2c(C)cc(C)cc2C)cc1`, the max response is -0.296% (inactive).

Turning to `CC(C)C[C@@H](C(=O)N[C@@H](Cc1ccc(OCc2ccccc2)cc1)C(=O)NC(C)(C)C)N(C)Cc1ccc(C(C)(C)C)cc1`, the compound was called inactive.

Take `O=C(NCCCCN1CCN(c2cccc(Cl)c2Cl)CC1)c1cc2ccccc2s1`: the compound was classed as inactive.

Consider `O=C(NS(=O)(=O)c1ccc(Br)s1)c1ccc(Cl)cc1Cl`, for which the max response was 3.71% (inactive).

As for `Cc1cc(C(=O)Cn2cc(C#N)ccc2=O)c(C)n1Cc1ccccc1`, the call was inactive.

As to `CCCCCCCOc1cc2c(cc1/C(C)=C/c1ccc(C(=O)O)cc1)C(C)(C)CCS2(=O)=O`, the compound was called inactive.

Regarding `CN(C)C(=O)C(=O)c1cn(C)c2cc(Cl)c(C(=O)N3CCC(Cc4ccc(F)cc4)CC3)cc12`, the outcome was inactive.

Regarding `CC(=O)NC(C)c1cnc(-c2cnc(Oc3ccc(OC(C)C)cc3)s2)s1` (stereo not drawn), the max response was 2.34% (inactive).

Consider `C/C=C/CCC1Cc2cc(O)c(CCCC)c(O)c2C(=O)O1` (stereo not drawn), for which the result was inactive.

For `Cc1noc(C)c1-c1cc(O)cc(C(O)c2ccccc2)c1` (stereo not drawn), the max response is -28.1% (inactive).

As for `COc1c(C(C)C)c(O)c(O)c2c1C(OC)[C@H]1OC(=O)[C@@]23CCCC(C)(C)[C@H]13` (stereo partly drawn), the max response was -9.13% (inactive).

As for `COC1C=C(C)C(O)(CO)C2(C)CCCC(C)(C)C12` (stereo not drawn), the call was inactive.

Regarding `CC(=O)Nc1nc(C)c(-c2nc(N3CCCC(O)C3)no2)s1` (stereo not drawn), the Potency is 4.11 µM (active).

Take `Cc1[nH]c2ccccc2c1CCNCc1ccc(/C=C/C(=O)NO)cc1`: the Potency was 0.184 µM (active).

Consider `O=C(NO)c1ccc(CC(=O)N(CCO)c2ccccc2)cc1`, for which the outcome was inactive.

`C=C1C(=O)O[C@@H]2/C=C(\CO)CC/C=C(\CO)[C@H](OC(C)=O)C(OC(=O)C(C)CC)C12` (stereo partly drawn): the call was inactive.

Consider `N#CC(CCCN1CCN(/N=C/c2cccnc2)CC1)(c1ccccc1)c1ccccc1`, for which the max response is -26.9% (inactive).

`Cc1nc(Nc2ccc(F)cc2)nc(N2CCc3ccccc3C2C)c1C` (stereo not drawn): the compound was classed as inactive.
